By AC50 is commonly meant the midpoint of the concentration-response curve, whichever way the signal moves.

Read-out in experiment [1]: sulfotransferase 2A1 (SULT2A1), SULT2A1 (gene 6822)
Kind of experiment: LTEA_HepaRG_SULT2A1: Life Technologies and Expression Analysis (LTEA) Assay for sulfotransferase 2A1 (SULT2A1) using HepaRG (AID 2283531; active means hit-call score of the fitted dose curve at least 0.9, where 1 is the maximum; inactive means score below 0.9). To be noted: mRNA level, 48 h; actives raise or lower the signal. In a few lines:
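Gene-expression endpoint in a human liver cell line: SULT2A1 mRNA change after 48 h chemical treatment, curves fitted in both directions relative to 0.5% DMSO vehicle. Concentrations spanned eight half-log steps from 100 uM.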

Read-out in experiment [2]: Transforming Growth Factor (TGFA), TGFA (gene 7039)
Kind of experiment: LTEA_HepaRG_TGFA: Life Technologies and Expression Analysis (LTEA) Assay for Transforming Growth Factor (TGFA) using HepaRG (AID 2283532; active means hit-call score of the fitted dose curve at least 0.9, where 1 is the maximum; inactive means score below 0.9). The conditions noted are these: mRNA level, 48 h; actives raise or lower the signal. A digest of the protocol:
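Differentiated human HepaRG cells, plated 48 h then switched to serum-free induction medium, were exposed in duplicate for 48 h to 8-point half-log series from 100 uM in 0.5% DMSO. TGFA mRNA measured by qRT-PCR, normalized to ACTB/GAPDH/POLR2A, bidirectional fit versus DMSO.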

Read-out in experiment [3]: Transforming Growth Factor (TGFB1), TGFB1 (gene 7040)
Kind of experiment: LTEA_HepaRG_TGFB1: Life Technologies and Expression Analysis (LTEA) Assay for Transforming Growth Factor (TGFB1) Transporter using HepaRG (AID 2283533; active means hit-call score of the fitted dose curve at least 0.9, where 1 is the maximum; inactive means score below 0.9). The conditions noted are these: mRNA level, 48 h; actives raise or lower the signal. In a few lines:
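Eight-point concentration-response (max 100 uM, half-log) in HepaRG under serum-free induction conditions, 48 h. TGFB1 mRNA by qRT-PCR, housekeeping-normalized.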

Read-out in experiment [4]: Tumor necrosis factor receptor 1 (TNFRSF1A), TNFRSF1A (gene 7132)
Kind of experiment: LTEA_HepaRG_TNFRSF1A: Life Technologies and Expression Analysis (LTEA) Assay for Tumor necrosis factor receptor 1 (TNFRSF1A) using HepaRG (AID 2283535; active means hit-call score of the fitted dose curve at least 0.9, where 1 is the maximum; inactive means score below 0.9). The conditions noted are these: mRNA level, 48 h; actives raise or lower the signal. A digest of the protocol: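 Assay uses 48 h chemical treatment of differentiated HepaRG monolayers, tested in duplicate at eight concentrations from 100 uM downward in 0.5% DMSO. mRNA is normalized to ACTB, GAPDH and POLR2A, with induction or suppression fitted relative to vehicle.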

Read-out in experiment [5]: Thyroid Hormone Responsive (THRSP), THRSP (gene 7069)
Briefly: LTEA_HepaRG_THRSP: Life Technologies and Expression Analysis (LTEA) Assay for Thyroid Hormone Responsive (THRSP) using HepaRG (AID 2283536; active means hit-call score of the fitted dose curve at least 0.9, where 1 is the maximum; inactive means score below 0.9). To be noted: mRNA level, 48 h; actives raise or lower the signal. In a few lines:
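Differentiated human HepaRG cells were exposed in duplicate for 48 h in serum-free induction medium to eight concentrations (top 100 uM, half-log steps, 0.5% DMSO). Expression was quantified by TaqMan qRT-PCR, normalized to ACTB, GAPDH and POLR2A, with bidirectional fitting against DMSO.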

Read-out in experiment [6]: Cellular tumor antigen p53 (Homo sapiens) (UniProt P04637)
Kind of experiment: LTEA_HepaRG_TP53: Life Technologies and Expression Analysis (LTEA) Assay for Tumor Protein P53 (TP53) using HepaRG (AID 2283537; active means hit-call score of the fitted dose curve at least 0.9, where 1 is the maximum; inactive means score below 0.9). The conditions noted are these: mRNA level, 48 h; actives raise or lower the signal. A digest of the protocol: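 Differentiated HepaRG cells in serum-free induction medium exposed 48 h in duplicate to 8 half-log concentrations, top 100 uM, 0.5% DMSO. TP53 mRNA by TaqMan qRT-PCR (Fluidigm), normalized to ACTB, GAPDH, POLR2A; fitted bidirectionally versus DMSO.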

Read-out in experiment [7]: UDP glucuronosyltransferase (UGT1A1), UGT1A1 (gene 54658)
Kind of experiment: LTEA_HepaRG_UGT1A1: Life Technologies and Expression Analysis (LTEA) Assay for UDP glucuronosyltransferase (UGT1A1) using HepaRG (AID 2283538; active means hit-call score of the fitted dose curve at least 0.9, where 1 is the maximum; inactive means score below 0.9). The conditions noted are these: mRNA level, 48 h; actives raise or lower the signal. In a few lines: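 Readout is UGT1A1 transcript level by qRT-PCR, normalized to three housekeeping genes, after 48 h chemical treatment of HepaRG cells. Concentrations ran from 100 uM down in half-log steps with 0.5% DMSO, and gain or loss relative to DMSO was fitted.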

Read-out in experiment [8]: UDP glucuronosyltransferase (UGT1A6), UGT1A6 (gene 54578)
Briefly: LTEA_HepaRG_UGT1A6: Life Technologies and Expression Analysis (LTEA) Assay for UDP glucuronosyltransferase (UGT1A6) using HepaRG (AID 2283539; active means hit-call score of the fitted dose curve at least 0.9, where 1 is the maximum; inactive means score below 0.9). The conditions noted are these: mRNA level, 48 h; actives raise or lower the signal. A digest of the protocol: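 Measures mRNA change in HepaRG hepatic cells exposed 48 h to chemicals (eight-point, maximum 100 uM, 0.5% DMSO vehicle) in serum-free induction medium. Expression normalized to endogenous controls; DMSO served as negative control and baseline.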

Read-out in experiment [9]: X-box binding protein 1 (XBP1), XBP1 (gene 7494)
Kind of experiment: LTEA_HepaRG_XBP1: Life Technologies and Expression Analysis (LTEA) Assay for X-box binding protein 1 (XBP1) using HepaRG (AID 2283540; active means hit-call score of the fitted dose curve at least 0.9, where 1 is the maximum; inactive means score below 0.9). To be noted: mRNA level, 48 h; actives raise or lower the signal. In a few lines:
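Eight concentrations (half-log, highest 100 uM, 0.5% DMSO) tested in duplicate on HepaRG cells over 48 h in serum-free induction medium; qRT-PCR of XBP1 normalised to ACTB, GAPDH, POLR2A.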

A short description of experiment [10]: LTEA_HepaRG_LDH_cytotoxicity: Cytotoxicity Assessment in the Life Technologies and Expression Analysis (LTEA) Assay (AID 2283563).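 On AC50: LDH activity released into spent culture medium as a marker of cell death.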 In a few lines:
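Spent-medium LDH after 48 h chemical exposure of HepaRG cells in serum-free induction medium; eight concentrations, half-log dilutions from 100 uM, duplicate wells, fitted upward relative to 0.5% DMSO.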

Experiment [11] can be described thus: ATG_XTT_Cytotoxicity: Cytotoxicity Assessment in the Attagene TRANS-FACTORIAL HepG2 Assay (AID 2283584). In a few lines:
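24 h chemical exposure of reporter-transfected HepG2; XTT signal loss vs DMSO indicates cytotoxicity.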

In experiment [12] the target is Cellular tumor antigen p53 (Homo sapiens) (UniProt P04637). Kind of experiment: TOX21_p53_BLA_p2_ratio: Tox21 HCT-116 p53 Agonism Beta-lactamase Assay, Ratio, Phase 2 (AID 2283592). In a few lines:
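Human colon HCT116 cells with an inducible p53 beta-lactamase reporter are exposed to test chemicals for 16 h at 37C. Reporter induction is read as the 460/530 nm emission ratio after CCF4-AM loading, normalized to DMSO.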

The target is the same in experiment [13]. Kind of experiment: TOX21_p53_BLA_p3_ratio: Tox21 HCT-116 p53 Agonism Beta-lactamase Assay, Ratio, Phase 3 (AID 2283596). In a few lines:
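HCT116 p53-bla cells (4000/well) given compound in DMSO (217-fold dilution) after 5 h, incubated 16 h at 37C. CCF4-AM substrate 2 h at room temperature; 460/530 nm emission ratio, gain fitted against DMSO.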

Experiment [14] shares this target. Briefly: TOX21_p53_BLA_p5_ratio: Tox21 HCT-116 p53 Agonism Beta-lactamase Assay, Ratio, Phase 5 (AID 2283599). In a few lines:
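HCT-116 cells carrying a p53-inducible beta-lactamase reporter were seeded at 4000 cells/well and dosed after 5 h with compound in DMSO (217-fold dilution). After 16 h at 37C, CCF4-AM substrate was added for 2 h, and the 460/530 nm emission ratio was scored as gain-of-signal versus DMSO.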

Experiment [15] in a line: TOX21_p53_BLA_p5_viability: Viability Assessment in the Tox21 HCT-116 p53 Agonism Beta-lactamase Assay, Phase 5 (AID 2283600). In a few lines: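 Seeded cells (4000/well) settle 5 h before compound addition. Plates then incubate 16 h at 37C, receive FRET substrate for 2 h, and finally CellTiter-Glo, with luminescence measured after a 30 min room-temperature incubation.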

Experiment [16] addresses Cellular tumor antigen p53 (Homo sapiens) (UniProt P04637). Briefly: TOX21_p53_BLA_p4_ratio: Tox21 HCT-116 p53 Agonism Beta-lactamase Assay, Ratio, Phase 4 (AID 2283601). A digest of the protocol: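 HCT116 cells carrying an inducible beta-lactamase reporter were plated at 4000 cells/well, rested 5 h, then exposed to compounds in DMSO (217-fold dilution) for 16 h at 37C. CCF4-AM substrate was loaded 2 h at room temperature; 460/530 nm emission ratio scored gain-of-signal versus DMSO.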

Experiment [17] is described as follows: TOX21_p53_BLA_p2_viability: Viability Assessment in the Tox21 HCT-116 p53 Agonism Beta-lactamase Assay, Phase 2 (AID 2283591).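 Further: compound exposure lasted 16 h at 37 °C; actives lower the ATP signal meaning cytotoxicity.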 A digest of the protocol:
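HCT-116 p53-bla cells (4000/well) rested 5 h at 37C, then received compounds in DMSO (217-fold dilution) for 16 h at 37C, 5% CO2. After the CCF4 read, CellTiter-Glo was added; ATP luminescence was read after 30 min at room temperature.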

Experiment [18] can be described thus: TOX21_p53_BLA_p3_viability: Viability Assessment in the Tox21 HCT-116 p53 Agonism Beta-lactamase Assay, Phase 3 (AID 2283593).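 Further: cells exposed to compound for 16 h before reading.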 A digest of the protocol:
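HCT-116 cells (4000/well) rested 5 h at 37C, then got DMSO compounds by pin tool (217-fold dilution) for 16 h at 37C, 5% CO2. After the bla read, CellTiter-Glo was added and luminescence read at 30 min, room temperature.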

Experiment [19] can be described thus: TOX21_p53_BLA_p4_viability: Viability Assessment in the Tox21 HCT-116 p53 Agonism Beta-lactamase Assay, Phase 4 (AID 2283597).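 Further: hits lower the luminescence signal meaning cytotoxicity.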 In a few lines:
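Luminescent ATP readout (CellTiter-Glo, 30 min, room temperature) in the same wells as the p53 bla ratio. HCT116 cells were treated for 16 h at 37C with DMSO-dissolved compounds.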

Where “and” joins values, the source holds several entries; their conditions need not be identical. Equal values may be shown once. Records with an inconclusive call do not appear. Calls of active or inactive are those of the source. How the source made its calls, unless noted: active means hit-call score of the fitted dose curve at least 0.9, where 1 is the maximum; inconclusive means response in the unintended direction; inactive means score below 0.9.

Chain of Cellular tumor antigen p53 (Homo sapiens) (P04637 whole entry, looked up): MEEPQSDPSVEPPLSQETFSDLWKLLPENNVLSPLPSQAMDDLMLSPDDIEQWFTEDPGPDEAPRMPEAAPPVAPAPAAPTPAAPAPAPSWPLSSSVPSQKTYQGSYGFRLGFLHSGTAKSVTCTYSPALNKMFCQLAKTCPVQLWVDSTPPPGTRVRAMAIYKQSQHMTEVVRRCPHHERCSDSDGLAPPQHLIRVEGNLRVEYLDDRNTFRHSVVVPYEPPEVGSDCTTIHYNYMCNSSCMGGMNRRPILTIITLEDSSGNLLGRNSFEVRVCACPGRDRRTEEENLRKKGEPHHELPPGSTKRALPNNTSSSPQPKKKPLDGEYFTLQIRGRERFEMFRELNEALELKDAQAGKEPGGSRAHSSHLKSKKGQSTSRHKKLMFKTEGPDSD

Regarding `CC(C)(C)c1ccc(CSc2cnn(C(C)(C)C)c(=O)c2Cl)cc1`, the AC50 in experiment [1] is 22.7 µM (active); in experiment [2], 2.96 µM (active); in [5] it was 9.85 µM (active); in [6] it was 2.82 µM (active); in experiment [8], 18.8 µM (active); in experiment [9] it was 2.71 µM (active). Further, the values for the AC50 in [10] and in [12] were 3.02 µM (active) and 14.3 nM (active), respectively. The call in experiment [3], in experiment [4], in [7], in [11], in [13] and in experiment [14] was inactive. The outcome in experiment [15] and in experiment [16] was inactive.

As for `N#Cc1cc(Br)c(O)c(Br)c1`, the AC50 was 25.7 µM (active) in [1]; 14.2 µM (active) in experiment [3]; 16.9 µM (active) in [4]; 22.6 µM (active) in experiment [5]; 10.4 µM (active) in experiment [6]; 17 µM (active) in experiment [7]. Also, the AC50 was 23.5 µM (active) in experiment [8]; 10.5 µM (active) in [9]; 66.8 µM (active) in [10]; 40 µM (active) and 56 µM (active) in experiment [12]; 57.5 µM (active) and 55.7 µM (active) in experiment [13]; 57.3 µM (active) and 72.4 µM (active) in [14]. For the same compound, the AC50 in [16] is 57.9 µM (active) and 74.3 µM (active). Further, the compound was classed as inactive in [2], in experiment [17], in experiment [18] and in experiment [19].

In the case of `CS/C(C)=N/OC(=O)N(C)SN(C)C(=O)O/N=C(\C)SC`, the compound was called inactive in [1], in experiment [2], in [3], in experiment [4], in experiment [5] and in [6]. Moreover, the compound was classed as inactive in experiment [8], in experiment [9], in experiment [10], in experiment [12], in [13] and in experiment [14]. The call in [15] and in experiment [16] was inactive. Besides, the AC50 in experiment [7] was 29.1 µM (active).

Take `Cc1ccc(-c2c(Cl)nc(C#N)n2S(=O)(=O)N(C)C)cc1`: the AC50 in experiment [1] was 10.3 µM (active); in experiment [4] it was 34.9 µM (active); in experiment [5], 6.18 µM (active); in experiment [7], 37.4 µM (active); in experiment [8] it was 27.4 µM (active); in experiment [9], 90.6 µM (active). In addition, the AC50 is 8.94 µM (active) in experiment [10]; 8720 nM (active) in [12]; 12.1 µM (active) in experiment [13]; 71.9 µM (active) in experiment [19]; 20.1 µM (active) in experiment [14]; 17.3 µM (active) in experiment [16]. In addition, the call in [2], in experiment [3], in experiment [6], in [18] and in [15] was inactive.

Regarding `COP(N)(=O)SC` (stereo not given), the compound was called inactive in [1], in [2], in experiment [3], in experiment [4], in experiment [5] and in experiment [6]. The outcome in experiment [7], in [8], in experiment [9], in experiment [10], in experiment [18] and in experiment [13] was inactive. The result in experiment [14] and in experiment [15] was inactive.

As to `CCOC(=O)C(Cl)Cc1cc(-n2nc(C)n(C(F)F)c2=O)c(F)cc1Cl` (stereo not given), the result in experiment [1], in experiment [2], in experiment [3], in experiment [4], in experiment [5] and in experiment [6] was inactive. The result in experiment [8], in experiment [9], in [10], in [12], in experiment [19] and in [15] was inactive. Also, the outcome in experiment [16] was inactive. Also, in experiment [7], the AC50 was 38.2 µM (active).

For the compound `COC(=O)c1ccccc1C(=O)OC`, the outcome in experiment [1], in [2], in experiment [3], in experiment [4], in [5] and in [6] was inactive. In addition, the compound was classed as inactive in experiment [7], in experiment [8], in experiment [9], in experiment [10], in experiment [12] and in [18]. Moreover, the outcome in [13], in [19], in experiment [14], in [15] and in experiment [16] was inactive.
